Measurements published in the OligoGym collection.

Each sequence was assayed against PCDHA4 (assay: pooled miR-30 sensor sort-seq; sequence = guide strand). Conditions: shRNA.
Also: reference of the scale not given here.

Sequence	sensor-assay potency score (higher = more potent)
TTCCTCAGTTGTCTGCAGCTGA	0.537
TTAAGTTTAATTACCAATGTTC	-0.347
TATCGTTGTTGTCTTCTACTTC	0.366
TTGTGTTGCTGGGAACACCGGC	-0.469

Each sequence was assayed against PCDHGA11 in the same assay as above. Conditions: shRNA.

Sequence	sensor-assay potency score (higher = more potent)
TATCTCCACTTCGTCCTCCTGG	-0.661
TAAAACAGGAGACTTGACCATT	-0.606
TCTTGTTGCCATTGCCACCTGC	-0.107
ACAGTGATCAACATCGTCGTGG	-0.0572
TAGCTCTGGACCAACTCCCTGT	0.0165
TTGAATTTCCATCTCATAGAAT	-0.931
TTTTCTGGAACACTCACGCGAT	-0.577
TTTAGAAGAGCAATCACTGTAC	0.556
TATATTGTAGCTCTGGACCAAC	-0.9
TTTGTCCACCGCAACCACCTTG	-1.17
TTCTCCAGAATCTTGATCTTGC	0.227
TCAATTTGTAATAATTTCCATA	-0.421
TTGTCCACCGCAACCACCTTGG	-0.673

What follows are sequences tested against PCP2 in the same assay as above. Conditions: shRNA.

Sequence	sensor-assay potency score (higher = more potent)
TCCATGAGGCTGTCCATCTCGG	-1.39
TGAAGAAGCCCTCCTGGTCTGG	-1.06
TGAACAGCGCTGTCCCTCCATC	-1.32
ATGAGGCTGTCCATCTCGGGGG	-1.33
TGACTGTCACACGTTGGTCATC	-1.61
ACACGTTGGTCATCCATGCGGC	-0.873
TTGCAGTGAACAGCGCTGTCCC	-0.308
TTCTGTGCTCCGTCCTTGGACC	-1.15
TGTCACACGTTGGTCATCCATG	-1.21
TCGTTTCTGTGCTCCGTCCTTG	-0.435
TTGGTGGTCTGGCCCGGCCCGG	-1.82
TTTCTGTGCTCCGTCCTTGGAC	-1.03

The sequences below were run against PCSK5 in the same assay as above. Conditions: shRNA.

Sequence	sensor-assay potency score (higher = more potent)
TTGTACAGTTCTTGAATCCTGG	-0.113
TTGATGAATCCGTACTTGCTGG	-0.268
TAGTGCAAACAGTCATTGCAGT	-0.552
TTTTGCTTCAACCATGTCCGTG	-0.77
TTGAAAGCAATTCCGACTGTGC	-0.25
TTGATTTGTCGGTCTGTGCTCT	0.6
TTTTGCAGGATTTGTATCCATT	-1.05
TTGTCTTGATTTGTCGGTCTGT	0.944
ATAGCTGATACTACAGCTCTGC	-0.314
TTCCATTGAAATGAAACTGTGG	-0.149
TTTGCTTCAACCATGTCCGTGA	0.588
